Common to all, as to test: PBM binding z-score (relative to random genomic background probes); higher = stronger binding; sequences stand for … in GC…GCGATTGACAGCGTAGAATGAAGG
Test [1] relates to PPARg:RXRa DBDmut IVT, anti-RXR (DBD mutation: RXRa K156A/R161A, NR concentration 270 nM, RXRa partner concentration 90 nM). A digest of the protocol: (§1)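 Ligand-free nuclear receptor dimers were applied to custom Agilent 4×180K protein-binding microarrays whose double-stranded probes carried direct-repeat seeds, single-nucleotide variants, half-site ablations and random human genomic background sequences in 34-nt variable regions. Incubation lasted 1 h. Binding z-scores were computed against the random background probes from regression-normalized fluorescence.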

In test [2] the test system is PPARg:RXRa IVT, anti-PPARg (NR concentration 270 nM, RXRa partner concentration 90 nM). An outline of the steps: as §1
Test [3] deals with PPARg DBDmut:RXRa IVT, anti-PPARg (DBD mutation: PPARg1 K132A/R137A, NR concentration 270 nM, RXRa partner concentration 90 nM). A digest of the protocol:
as §1

The test system of test [4] is PPARg DBDmut IVT, anti-PPARg (DBD mutation: PPARg1 K132A/R137A, NR concentration 270 nM). A digest of the protocol:
as §1

For test [5], the system named is PPARg homodimer (NR concentration 180 nM). An outline of the steps: as §1
Test [6] deals with PXR:RXRa (NR concentration 270 nM, RXRa partner concentration 90 nM). A digest of the protocol:
as §1

The test system of test [7] is PXR homodimer (NR concentration 270 nM). A digest of the protocol:
as §1

The test system of test [8] is RARa:RXR (NR concentration 270 nM, RXRa partner concentration 90 nM). A digest of the protocol: as §1
Test [9] has as its system RARa homodimer (NR concentration 270 nM). An outline of the steps:
as §1

The test system of test [10] is RARb:RXRa (NR concentration 270 nM, RXRa partner concentration 90 nM). A digest of the protocol: as §1
Test [11] concerns RARb homodimer (NR concentration 270 nM). An outline of the steps: as §1
For test [12], the system named is RARg:RXRa (NR concentration 270 nM, RXRa partner concentration 90 nM). An outline of the steps: as §1
Test [13] relates to RARg homodimer (NR concentration 270 nM). An outline of the steps: as §1
Test [14] deals with RXRa DBDmut IVT, anti-RXR (DBD mutation: RXRa K156A/R161A, NR concentration 90 nM). An outline of the steps: as §1
Test [15] has as its system RXRa homodimer (NR concentration 180 nM). A digest of the protocol: as §1
Test [16] deals with THRa:RXRa (NR concentration 90 nM, RXRa partner concentration 90 nM). A digest of the protocol:
as §1

Test [17] deals with THRa homodimer (NR concentration 90 nM). A digest of the protocol:
as §1

The test system of test [18] is VDR:RXRa (NR concentration 270 nM, RXRa partner concentration 90 nM). An outline of the steps:
as §1

Test [19] relates to VDR homodimer (NR concentration 270 nM). A digest of the protocol: as §1

With CGTCAAAGTTCAAGGTAACGTAGCAGAAAGCAGC, the PBM binding z-score in [1] is 0.831; in test [2], 2.13; in [3], 0.429; in [4], 0.415; in [5], 4.56; in [6], 4.44. For the same sequence, the PBM binding z-score in test [7] was 3.02; in [8] it was 3.64; in test [9] it was 2.42; in [10], 5.1; in [11], 3.85; in test [12] it was 5.5. Also, the PBM binding z-score was determined as 6.15 in [13]; 4.38 in test [14]; 4.75 in [15]; 3.01 in [16]; 1.09 in [17]; 3.6 in test [18]. This sequence also came in with a PBM binding z-score in test [19] of 3.26.
For the sequence CCTCGGAGGACAGACGGTCAGAGCTGTCCGCTTT, the PBM binding z-score was -0.634 in [1]; -0.745 in [2]; -1.14 in test [3]; -1.66 in test [4]; -0.576 in [5]; -0.726 in test [6]. The PBM binding z-score in [7] is -0.42; in test [8], -0.842; in test [9], -0.616; in test [10] it was 1.23; in test [11], 0.948; in test [12], 0.15. The PBM binding z-score was 1.12 in test [13]; -0.152 in test [14]; -0.87 in test [15]; -0.0863 in test [16]; -0.156 in test [17]; -0.53 in [18]. This sequence also registered a PBM binding z-score in [19] of -0.276.
On to TCTTGTAGATCAGCACGTTAAGAAAGCTGGCCAA, for which the PBM binding z-score in test [1] was 1.32; in [2], -0.181; in test [3], -0.456; in [4] it was -0.271; in test [5], -0.311; in test [6], 0.0608. Moreover, the PBM binding z-score is 0.0555 in test [7]; 0.441 in test [8]; 0.0158 in test [9]; -0.204 in test [10]; -0.823 in test [11]; -0.246 in [12]. The PBM binding z-score in test [13] is -0.479; in test [14] it was 0.626; in test [15] it was -0.185; in test [16], -0.261; in [17], -0.422; in test [18] it was 0.0103. In addition, in [19], the PBM binding z-score is -0.0275.
In the case of TCACATAGGTAAATGCTAGGTGAAAGTCCGATCT, the PBM binding z-score in test [1] was 2.22; in test [2], 1.12; in test [3] it was 0.19; in [4], -0.0289; in [5] it was -0.198; in test [6], 0.34. Besides, the PBM binding z-score in test [7] was -0.0319; in test [8], 0.692; in [9] it was -0.153; in test [10], 0.251; in test [11], 0.255; in test [12], 0.301. For the same sequence, the PBM binding z-score amounted to 0.189 in test [13]; 1.17 in test [14]; 0.654 in test [15]; 1.31 in [16]; 0.359 in test [17]; 0.334 in test [18]. For the same sequence, the PBM binding z-score in test [19] is -0.199.
TCATATAGTTAATACAGGTGAAAGTCGGCATCTA: the PBM binding z-score in test [1] was 2.82; in test [2], 1.74; in test [3] it was 1.53; in test [4], 1.48; in [5] it was 1.32; in test [6] it was 1.05. The PBM binding z-score in test [7] was found to be 0.721; in test [8] it was 1.59; in test [9], 2.34; in [10], 0.914; in test [11] it was 0.692; in [12], 0.857. Also, the PBM binding z-score in test [13] was 0.789; in test [14], 2.12; in [15], 1.2; in test [16], 1.02; in test [17], 0.515; in [19], 0.657.
Turning to TTACCAAGGTGAGCTGAGTTCGTTGATCCAACTC, the PBM binding z-score in test [1] was 1.27; in test [2] it was 1.51; in [3] it was -0.265; in [4] it was -0.637; in [5], -0.679; in [6], 5.28. For the same sequence, the PBM binding z-score in [7] is 2.22; in test [8], 0.594; in test [9], -0.779; in test [10] it was 1.04; in test [11], 0.421; in test [12], 0.2. The PBM binding z-score is 0.307 in [13]; 0.458 in test [14]; 0.157 in test [15]; 2.71 in [16]; 0.173 in [17]; 3.63 in [19].
Turning to CCTACTGGGCTATCAGGTCATTGATATCAACGTT, the PBM binding z-score is 3.17 in [1]; 4.19 in [2]; 0.0312 in test [3]; -0.392 in [4]; 0.841 in test [5]; 1.33 in test [6]. Also, the PBM binding z-score in test [7] came out at 0.575; in test [8], 1.41; in test [9], 0.294; in test [10] it was 1.55; in test [11], 2.18; in test [12], 1.56. Moreover, the PBM binding z-score was determined as 1.35 in test [13]; 0.092 in test [14]; 0.965 in test [15]; 3.1 in test [16]; 2.44 in test [17]; 1.01 in [19].

The values are drawn from the supplement of paper PMC6555819.
